Bioassay records deposited in PubChem BioAssay by several laboratories.
14-3-3 Bad inh: disrupts binding of bovine 14-3-3 zeta to phospho-Bad peptide | P63103 | TR-FRET 14-3-3zeta/Dy647-pBad peptide displacement, 1 h | inhibition, % at 21.7 µM | hit rate 0.71% among 220,000 | AID 781;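 active = inhibition above about 70%, limit read from the data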
Target sequence (P63103 whole entry, looked up): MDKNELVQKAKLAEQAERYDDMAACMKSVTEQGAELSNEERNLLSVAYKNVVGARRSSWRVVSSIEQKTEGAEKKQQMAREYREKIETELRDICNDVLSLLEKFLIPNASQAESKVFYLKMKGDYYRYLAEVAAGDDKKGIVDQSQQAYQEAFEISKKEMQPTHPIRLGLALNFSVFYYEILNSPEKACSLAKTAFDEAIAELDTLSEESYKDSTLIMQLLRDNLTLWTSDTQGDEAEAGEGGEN
Mcl1 Noxa PPI: disrupts binding of human Mcl-1 to Noxa peptide. Q07820. TR-FRET Mcl-1/Noxa peptide binding, 2 h. inhibition, % at 21.7 µM. hit rate 1.5% among 220,000;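 active = compounds that cut the protein-peptide binding signal by more than 50% relative to plate controls in a single-dose test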;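 also: His-tagged Mcl-1 with rhodamine Noxa BH3 peptide and terbium anti-His antibody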
Mcl-1 Bim block: inhibitors of Bim-Mcl-1 interaction, human | inhibition, % at 10 µM | Bead-based flow cytometry, Bim peptide-Mcl-1 binding | Q07820 | hit rate 0.1% among 190,000; in the data active = inhibition above about 40%
p47phox inh: inhibitors of human p47phox binding; P14598; p47phox/p22phox peptide binding, fluorescence polarization, 2 h; inhibition, % at 24.7 µM; hit rate 0.53% among 220,000; AID 1274;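 active = inhibition above about 30%, limit read from the data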
Mcl1-Bid inh: Mcl-1/Bid interaction inhibition; Q07820; TR-FRET Mcl-1/Bid-Dy647 peptide binding, 1536-well; inhibition, % at 21.7 µM; hit rate 0.97% among 220,000;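 active = compounds that cut the binding signal by more than half at the single screening dose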;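 also: His-tagged Mcl-1 with europium anti-His antibody binding Bid BH3 peptide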
Each line names hits and unclear results; the compound was inactive in the other large screens; [ ] = dose if it differs, or a comment. Sampled rows, rich in hits. Any-hit rate of the full collection: about 3.2%.

Cn1cccc1Cc1nnc(SCC(=O)Nc2cccc(Cl)c2)n1-c1ccc(F)cc1	Mcl1-Bid inh 65
CS(=O)(=O)c1cnc(-c2ccccc2)nc1-c1ccccc1Cl	none
CCOc1ccc(C(Nc2cccnc2)c2cc(Cl)c3cccnc3c2O)cc1 (centres undefined)	Mcl1 Noxa PPI 96, p47phox inh 40, Mcl1-Bid inh 95
COc1ccc(NC(=O)CSc2nc(N)c(C(=O)Nc3ccc(N(C)C)cc3)s2)cc1	none
CCc1oc(C(=O)O)cc1CN(CC)CC	none
CCOc1ccccc1N1CCN(CC(=O)Nc2cc(C)on2)CC1	none
COc1ccc(N=C2S/C(=C\c3ccc(OC(C)C(=O)O)c(OC)c3)C(=O)N2CCc2c[nH]c3ccccc23)cc1 (centres undefined)	Mcl1 Noxa PPI 82
COc1cc(CNc2nnnn2C)ccc1OCc1c(F)cccc1Cl	none
CC(C)C(C(=O)Nc1ccc2c(c1)OCCOCCOCCOCCO2)N1C(=O)c2ccccc2C1=O (centres undefined)	none
COC(=O)c1c(C)cc(C)c2c1CC(C)(C)C2=O	none (no result: Mcl-1 Bim block)
COc1ccc(-c2ccc(/C=C3/C(=N)N4C(C)=CSC4=NC3=O)o2)c([N+](=O)[O-])c1	Mcl1 Noxa PPI 59.1
Cc1ccc(-c2nnc(-n3ncc(C#N)c3N)c3ccccc23)cc1C	p47phox inh 42.0
CC1CN(Cc2ccccc2)C(C)CC1O (centres undefined)	none
Nc1nc(SCC(=O)Nc2cc(S(=O)(=O)N3CCOCC3)ccc2Cl)n[nH]1	none
CC(C)=C1C(=O)NN(c2ccc(C)c(Cl)c2)C1=O	Mcl-1 Bim block 45
CCOc1ccccc1NC(=O)c1ccc2nccnc2c1	none
COC(=O)c1c(NC(=O)CSc2ccccc2N)sc(C)c1C	none
O=[N+]([O-])c1ccc(O)c(N=Cc2sc3ccccc3c2O)c1	Mcl1 Noxa PPI 53
O=C(CCC(=O)Nc1nnc(C2CCCCC2)s1)NCc1ccccc1	none (no result: Mcl-1 Bim block)
CC(/C=C1\SC(=S)N(c2ccc(C(=O)O)cc2)C1=O)=C\c1ccccc1	Mcl1 Noxa PPI 84 (no result: Mcl-1 Bim block)
O=C(O)COc1ccccc1/C=N/NC(=O)CSc1nc2ccccc2n1Cc1ccc(Cl)cc1	none (no result: Mcl-1 Bim block)
C=CCn1c(CNC(=O)c2ccccc2F)nnc1SCC(=O)NC(C)c1ccccc1 (centres undefined)	none (no result: p47phox inh)
Cc1nnc(SCc2ccc(CSc3nnc(C)c(=O)[nH]3)cc2)[nH]c1=O	none
O=C(C1CCCN(Cc2ccccc2Br)C1)N1CCCCC1 (centres undefined)	Mcl1-Bid inh 59
O=C(Nc1n[nH]c(C(F)(F)F)n1)C1CC1	Mcl-1 Bim block 43
CNCCOc1ccccc1-c1ccccc1	none
CCCCN(CC)CCCNC(=O)C1CCN(c2ncnc3c2sc2cccc(F)c23)CC1	none
CS(=O)(=O)c1[nH]nc(-c2cccc(Cl)c2)c1C#N	none (no result: Mcl-1 Bim block)
CCS(=O)(=O)N1CCN(C2CCC(c3ccccc3)CC2)CC1 (centres undefined)	Mcl1-Bid inh 54.4
Cc1cc(=O)n(CC(C)C)c(O)c1C#N	14-3-3 Bad inh 75
N#Cc1c(-c2ccco2)cc(-c2ccccn2)nc1N	Mcl1 Noxa PPI 66
Cc1c(NC(=O)Oc2ccccc2)sc(=S)n1C	none
CCOc1cc(NC(=O)C2CCCO2)c(OCC)cc1NC(C)=O (centres undefined)	p47phox inh 103
O=C(NC(c1ccccc1)c1cc(Cl)c2cccnc2c1O)c1cccnc1 (centres undefined)	none
Cc1cc(/C=N/NC(N)=S)c(C)n1-c1ccc(Cl)c(Cl)c1	none
Cc1ccc(C(C)C)c(OCc2ccc(C(=O)N/N=C/c3ccc(O)c(O)c3)cc2)c1	none
COCCN(CCOC)C(=O)c1c[nH]c2ccc(S(=O)(=O)N(C)c3ccc(F)cc3)cc2c1=O	Mcl1-Bid inh 62
Cc1c(C)n(CC(O)CN2CCOCC2)c2ccccc12 (centres undefined)	p47phox inh 66
CCCCn1c(NCc2ccc(N(C)C)cc2)nc2ccccc21	Mcl1 Noxa PPI 89.4 (no result: Mcl-1 Bim block)
COc1ccc(N/C=C2\C(=O)CCc3c2oc2cc(Cl)c(O)c(Cl)c32)cc1	Mcl1 Noxa PPI 74, Mcl1-Bid inh 86 (no result: Mcl-1 Bim block)
Cc1cc(C)cc(Oc2ccccc2CO)c1	p47phox inh 33
CN1CCN(CCCNC(=O)c2ccc(/C=C3\Sc4ccccc4N(Cc4ccccc4F)C3=O)cc2)CC1	14-3-3 Bad inh 86, p47phox inh 86
